In PubChem BioAssay (Tox21):
Values joined by “and” are separate entries in the source; they are usually repeats but may differ in a detail not shown here. Equal entries are not always repeated. Inconclusive results are not listed. Where a call stands in place of a potency, no number is given. Where a structure was tested more than once in an assay, its records may differ in their call. Active and inactive are the calls of the source. Unless noted, calls come from the whole dose curve; as a rule, active = well fitted curve in the direction sought with a large enough effect in the repeat runs; inconclusive = weak or mixed curves; inactive = no such curve, though single readings can be large; an effect the other way counts as inactive or inconclusive.

How the values were obtained:
[1] = target: Acetylcholinesterase (Homo sapiens) (UniProt P22303); experiment: Acetylcholinesterase (AChE) small molecule antagonists: fluorescence cell-based qHTS assay (AID 1347398; calls by dose curve; note: nearly all actives have a fitted effect of over 50% in size); conditions: SH-SY5Y cells; Potency: AChE activity; series mostly up to 115 µM
Acetylcholinesterase (Homo sapiens), sequence (P22303 whole entry, looked up): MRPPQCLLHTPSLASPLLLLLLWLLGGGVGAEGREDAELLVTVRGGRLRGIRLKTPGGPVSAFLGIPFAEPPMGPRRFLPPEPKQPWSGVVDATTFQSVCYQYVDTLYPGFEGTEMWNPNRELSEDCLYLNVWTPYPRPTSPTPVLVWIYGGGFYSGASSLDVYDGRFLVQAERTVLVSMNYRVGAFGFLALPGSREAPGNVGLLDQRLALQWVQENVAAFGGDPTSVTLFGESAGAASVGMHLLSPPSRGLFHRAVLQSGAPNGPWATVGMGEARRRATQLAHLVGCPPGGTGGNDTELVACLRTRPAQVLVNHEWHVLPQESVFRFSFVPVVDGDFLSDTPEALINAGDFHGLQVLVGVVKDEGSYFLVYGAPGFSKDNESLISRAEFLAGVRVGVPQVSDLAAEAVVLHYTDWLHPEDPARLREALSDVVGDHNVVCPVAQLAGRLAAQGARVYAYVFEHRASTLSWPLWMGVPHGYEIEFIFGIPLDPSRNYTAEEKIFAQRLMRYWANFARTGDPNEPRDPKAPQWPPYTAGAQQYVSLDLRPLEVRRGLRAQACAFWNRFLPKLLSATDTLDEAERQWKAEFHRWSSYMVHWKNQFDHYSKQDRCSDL
In short: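 Thiocholine generated from acetylthiocholine by SH-SY5Y cell AChE is detected with Thiolite Green (Ex/Em 490/520 nm) after 40 min at room temperature, following 30 min compound pretreatment at 37 C.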

[2] = target: Acetylcholinesterase (Homo sapiens) (UniProt P22303); experiment: Acetylcholinesterase (AChE) small molecule antagonists: enzyme-based qHTS assay with human liver microsomes (AID 1347399; calls by dose curve; note: nearly all actives have a fitted effect of over 60% in size); conditions: Potency: qHTS inhibition; series mostly up to 115 µM
In short: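 Recombinant human AChE (50 mU/mL in the enzyme mix) and human liver microsomes (0.25 mg/mL final) were preincubated with compound and NADPH (0.25 mg/mL final) for 30 min at 37 C. Acetylthiocholine/DTNB was then added; thiocholine was read colorimetrically after 10 min at room temperature.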

[3] = target: Cytochrome P450 2C19 (Homo sapiens) (UniProt P33261); experiment: Cytochrome P450 Family 2 Subfamily C Member 19 (CYP2C19) small molecule antagonists: luciferase reporter qHTS assay (AID 1671197); conditions: P450-Glo CYP2C19 enzyme, luciferin luminescence, 1 h; series mostly up to 115 µM; note: nearly all actives have a fitted effect of over 65% in size
Cytochrome P450 2C19 (Homo sapiens), sequence (P33261 whole entry, looked up): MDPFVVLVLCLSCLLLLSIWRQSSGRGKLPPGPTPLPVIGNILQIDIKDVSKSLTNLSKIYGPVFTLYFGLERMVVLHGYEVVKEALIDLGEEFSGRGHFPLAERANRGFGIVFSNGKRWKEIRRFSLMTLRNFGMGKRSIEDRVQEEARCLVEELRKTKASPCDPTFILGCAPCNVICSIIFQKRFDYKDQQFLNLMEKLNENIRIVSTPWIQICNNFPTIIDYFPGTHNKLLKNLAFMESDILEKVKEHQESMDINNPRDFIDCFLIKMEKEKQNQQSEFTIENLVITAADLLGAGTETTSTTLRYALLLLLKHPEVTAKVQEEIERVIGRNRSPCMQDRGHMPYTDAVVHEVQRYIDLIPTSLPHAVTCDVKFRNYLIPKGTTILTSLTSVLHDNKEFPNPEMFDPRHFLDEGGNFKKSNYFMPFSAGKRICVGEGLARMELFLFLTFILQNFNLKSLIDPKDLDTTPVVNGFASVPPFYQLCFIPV
In short: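 P450-Glo CYP2C19 system: enzyme-substrate mix with compound 10 min at room temperature, then NADPH regeneration solution, 1 h at 37C. Proluciferin-to-luciferin conversion detected by luminescence after 20 min with detection reagent; ketoconazole as positive control.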

[4] = target: Cytochrome P450 2C9 (Homo sapiens) (UniProt P11712); experiment: Cytochrome P450 Family 2 Subfamily C Member 9 (CYP2C9) small molecule antagonists: luciferase reporter qHTS assay (AID 1671198); conditions: P450-Glo CYP2C9 enzyme assay, luciferin luminescence; series mostly up to 115 µM; note: nearly all actives have a fitted effect of over 50% in size
Cytochrome P450 2C9 (Homo sapiens), sequence (P11712 whole entry, looked up): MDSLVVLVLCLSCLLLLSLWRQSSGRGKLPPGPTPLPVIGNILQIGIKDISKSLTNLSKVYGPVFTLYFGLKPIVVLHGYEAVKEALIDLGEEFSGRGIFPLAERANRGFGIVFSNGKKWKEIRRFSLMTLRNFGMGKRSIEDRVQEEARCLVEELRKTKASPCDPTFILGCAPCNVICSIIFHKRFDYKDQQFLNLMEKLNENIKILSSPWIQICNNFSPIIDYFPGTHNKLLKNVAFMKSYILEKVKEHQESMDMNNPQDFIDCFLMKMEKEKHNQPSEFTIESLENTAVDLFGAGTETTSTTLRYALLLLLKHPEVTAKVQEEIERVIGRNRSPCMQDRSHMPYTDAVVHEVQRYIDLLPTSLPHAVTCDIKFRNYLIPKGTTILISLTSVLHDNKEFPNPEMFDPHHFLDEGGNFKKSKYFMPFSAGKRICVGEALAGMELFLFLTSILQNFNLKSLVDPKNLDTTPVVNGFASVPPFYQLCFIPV
In short: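 CYP2C9 activity was measured with a P450-Glo proluciferin substrate. Enzyme–substrate mix was held with compound for 10 min at room temperature, then NADPH regeneration solution was added for 1 h at 37C. Luciferin product was read as luminescence.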

[5] = target: Cytochrome P450 1A2 (Homo sapiens) (UniProt P05177); experiment: Cytochrome P450 Family 1 Subfamily A Member 2 (CYP1A2) small molecule antagonists: luciferase reporter qHTS assay (AID 1671199); conditions: P450-Glo CYP1A2 enzyme, luciferin luminescence, 1 h; series mostly up to 115 µM; note: nearly all actives have a fitted effect of over 50% in size
Cytochrome P450 1A2 (Homo sapiens), sequence (P05177 whole entry, looked up): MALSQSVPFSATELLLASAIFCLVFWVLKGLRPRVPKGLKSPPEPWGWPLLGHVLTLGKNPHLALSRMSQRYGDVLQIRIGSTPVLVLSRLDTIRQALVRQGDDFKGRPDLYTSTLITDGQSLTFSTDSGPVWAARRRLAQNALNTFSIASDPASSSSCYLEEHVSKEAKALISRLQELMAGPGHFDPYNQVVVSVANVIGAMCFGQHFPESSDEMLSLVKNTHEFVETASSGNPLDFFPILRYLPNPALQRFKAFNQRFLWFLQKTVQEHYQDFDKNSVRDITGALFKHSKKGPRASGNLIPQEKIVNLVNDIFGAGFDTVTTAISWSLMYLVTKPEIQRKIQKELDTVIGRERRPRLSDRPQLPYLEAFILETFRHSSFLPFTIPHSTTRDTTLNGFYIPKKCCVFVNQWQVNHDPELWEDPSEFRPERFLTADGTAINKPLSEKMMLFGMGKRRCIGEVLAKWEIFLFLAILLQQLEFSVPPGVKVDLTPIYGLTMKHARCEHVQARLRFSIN
In short: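 Signal from luciferin formed by CYP1A2 from a proluciferin substrate is read as luminescence, expressed in relative luminescence units. Compounds sit with enzyme 10 min, NADPH-driven reaction runs 1 h, all at room temperature.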

[6] = target: Voltage-gated inwardly rectifying potassium channel KCNH2 (Homo sapiens) (UniProt Q12809); experiment: Human Ether-a-go-go-Related Gene (hERG) channel small molecule antagonists: fluorescence cell-based qHTS assay (AID 1671200); conditions: hERG-U2OS cells, FluxOR thallium flux fluorescence; series mostly up to 76.8 µM; note: nearly all actives have a fitted effect of over 50% in size
Voltage-gated inwardly rectifying potassium channel KCNH2 (Homo sapiens), sequence (Q12809 whole entry, looked up): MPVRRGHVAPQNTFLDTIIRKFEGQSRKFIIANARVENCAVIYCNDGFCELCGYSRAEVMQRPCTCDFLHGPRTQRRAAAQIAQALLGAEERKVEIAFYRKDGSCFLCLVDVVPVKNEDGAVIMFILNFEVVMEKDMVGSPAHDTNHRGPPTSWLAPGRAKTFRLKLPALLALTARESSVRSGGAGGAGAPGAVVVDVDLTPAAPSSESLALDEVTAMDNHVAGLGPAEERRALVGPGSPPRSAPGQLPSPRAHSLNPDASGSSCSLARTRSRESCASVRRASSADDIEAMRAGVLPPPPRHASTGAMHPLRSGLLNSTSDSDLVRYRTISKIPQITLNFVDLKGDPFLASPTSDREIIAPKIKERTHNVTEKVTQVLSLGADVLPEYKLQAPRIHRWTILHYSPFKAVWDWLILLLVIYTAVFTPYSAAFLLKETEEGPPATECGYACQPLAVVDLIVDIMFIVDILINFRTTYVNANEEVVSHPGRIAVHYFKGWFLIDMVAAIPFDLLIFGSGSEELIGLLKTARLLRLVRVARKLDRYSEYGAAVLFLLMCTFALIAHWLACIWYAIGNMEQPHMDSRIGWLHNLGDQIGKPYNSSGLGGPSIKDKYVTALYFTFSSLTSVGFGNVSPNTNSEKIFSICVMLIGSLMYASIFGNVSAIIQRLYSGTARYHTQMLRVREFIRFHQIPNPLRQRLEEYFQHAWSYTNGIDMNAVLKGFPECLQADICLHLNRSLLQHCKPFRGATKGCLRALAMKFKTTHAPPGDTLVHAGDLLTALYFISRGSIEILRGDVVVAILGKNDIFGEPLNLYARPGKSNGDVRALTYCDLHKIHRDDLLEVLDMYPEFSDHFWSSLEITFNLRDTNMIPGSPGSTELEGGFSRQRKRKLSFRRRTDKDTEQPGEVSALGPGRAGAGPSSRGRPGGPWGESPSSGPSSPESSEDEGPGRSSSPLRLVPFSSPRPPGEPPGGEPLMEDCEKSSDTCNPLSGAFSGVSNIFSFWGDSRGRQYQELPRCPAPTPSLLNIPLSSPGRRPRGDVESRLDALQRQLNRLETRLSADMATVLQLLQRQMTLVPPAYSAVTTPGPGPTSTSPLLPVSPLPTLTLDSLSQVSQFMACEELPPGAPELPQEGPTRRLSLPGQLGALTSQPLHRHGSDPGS
In short: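 First, 1000 cells per well are seeded and cultured overnight at 37 C. Next, FluxOR II dye is loaded for 1 h at room temperature, protected from light. After 10 more minutes, stimulus is added and fluorescence is read.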

[7] = target: Cytochrome P450 3A4 (Homo sapiens) (UniProt P08684); experiment: Cytochrome P450 Family 3 Subfamily A Member 4 (CYP3A4) small molecule antagonists: luciferase reporter qHTS assay (AID 1671201); conditions: P450-Glo CYP3A4 enzyme, luciferin luminescence, 1 h; series mostly up to 115 µM; note: nearly all actives have a fitted effect of over 50% in size
Cytochrome P450 3A4 (Homo sapiens), sequence (P08684 whole entry, looked up): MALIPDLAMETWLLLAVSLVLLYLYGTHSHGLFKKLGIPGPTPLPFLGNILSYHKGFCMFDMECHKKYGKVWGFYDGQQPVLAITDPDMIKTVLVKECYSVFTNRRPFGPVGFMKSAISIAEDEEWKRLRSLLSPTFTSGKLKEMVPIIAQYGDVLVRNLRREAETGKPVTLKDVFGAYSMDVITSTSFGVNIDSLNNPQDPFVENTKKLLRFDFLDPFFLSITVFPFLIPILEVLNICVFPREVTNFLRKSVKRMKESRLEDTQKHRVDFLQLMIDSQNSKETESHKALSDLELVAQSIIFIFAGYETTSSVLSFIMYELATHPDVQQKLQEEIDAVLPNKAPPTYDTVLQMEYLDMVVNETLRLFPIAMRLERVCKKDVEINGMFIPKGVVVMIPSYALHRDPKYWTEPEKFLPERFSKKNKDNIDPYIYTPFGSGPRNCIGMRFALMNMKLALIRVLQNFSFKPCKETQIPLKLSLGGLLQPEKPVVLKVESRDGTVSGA
In short: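 Enzyme and proluciferin substrate are mixed with test chemicals for 10 min, then NADPH regeneration system drives turnover for 1 h at room temperature. A detection reagent halts the reaction; luminescence after 20 min gives relative activity.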

[8] = target: Cytochrome P450 2D6 (Homo sapiens) (UniProt P10635); experiment: Cytochrome P450 Family 2 Subfamily D Member 6 (CYP2D6) small molecule antagonists: luciferase reporter qHTS assay (AID 1671196); conditions: P450-Glo CYP2D6 enzyme assay, luciferin luminescence, 1 h; series mostly up to 115 µM; note: nearly all actives have a fitted effect of over 50% in size
Cytochrome P450 2D6 (Homo sapiens), sequence (P10635 whole entry, looked up): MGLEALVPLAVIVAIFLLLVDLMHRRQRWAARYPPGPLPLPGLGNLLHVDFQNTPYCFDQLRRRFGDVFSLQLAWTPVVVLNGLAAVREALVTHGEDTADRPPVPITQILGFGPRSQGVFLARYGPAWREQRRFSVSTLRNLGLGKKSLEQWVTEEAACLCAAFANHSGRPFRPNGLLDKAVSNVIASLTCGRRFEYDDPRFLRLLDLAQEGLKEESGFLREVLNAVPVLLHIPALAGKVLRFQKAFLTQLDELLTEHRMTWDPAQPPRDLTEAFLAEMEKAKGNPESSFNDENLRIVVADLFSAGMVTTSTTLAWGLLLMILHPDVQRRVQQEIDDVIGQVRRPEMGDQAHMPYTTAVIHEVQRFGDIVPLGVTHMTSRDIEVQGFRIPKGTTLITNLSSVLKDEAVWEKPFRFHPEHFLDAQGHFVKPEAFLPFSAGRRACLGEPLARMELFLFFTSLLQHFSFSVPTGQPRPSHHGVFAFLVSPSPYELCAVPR
In short: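 Inhibition of CYP2D6 was gauged by loss of luminescence, since light produced tracks the luciferin generated from a proluciferin substrate. A 10 min room-temperature preincubation preceded 1 h NADPH-supported turnover.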
Potency is the fitted concentration of half-maximal effect.

Row | SMILES | Potency [1] | Potency [2] | Potency [3] | Potency [4] | Potency [5] | Potency [6] | Potency [7] | Potency [8]
1 | O=C1C(Cl)=C(Cl)C(=O)c2ccccc21 | 11.3 µM (active) and 25.2 µM (active) | 79.9 µM (active) and 31.7 µM (active) | 7.99 µM (active) and 5.64 µM (active) | 5.04 µM (active) and 4.48 µM (active) | 17.9 µM (active) and 8.94 µM (active) | 21.9 µM (active) | 17.9 µM (active) and 17.8 µM (active) | 
2 | Cc1ccc([N+](=O)[O-])cc1 | inactive | inactive | inactive | inactive | inactive | inactive | inactive | 
3 | NN=C(N)N |  |  | 44.8 µM (active) and inactive | inactive | 31.7 µM (active) and 27.5 µM (active) | inactive | inactive | inactive
4 | CCNCC |  |  | inactive | inactive | inactive and 28.3 µM (active) | inactive | inactive | inactive
5 | CCN(CC)C(=O)C(C)Oc1cccc2ccccc12 (stereo not given) | inactive | inactive | 1.01 µM (active) and 633 nM (active) | 11.4 µM (active) and 35.6 µM (active) | 14.3 µM (active) and 28.3 µM (active) | inactive | 6.33 µM (active) | 
6 | CS(=O)(=O)NC(=O)c1cc(Oc2ccc(C(F)(F)F)cc2Cl)ccc1[N+](=O)[O-] | inactive | inactive | inactive and 79.6 µM (active) | 19.3 µM (active) and 17.8 µM (active) | inactive | inactive | inactive | inactive
7 | [CH3][Sn]([Cl])([Cl])[Cl] | inactive | inactive | inactive | inactive | inactive | inactive | inactive | 32.4 µM (active) and inactive
8 | CC(C)Nc1ccc(Nc2ccccc2)cc1 |  | inactive | 3.16 µM (active) and 3.99 µM (active) | 501 nM (active) and 1.12 µM (active) | 35.5 µM (active) and 35.6 µM (active) | 24.4 µM (active) | 12.6 µM (active) and 28.3 µM (active) | 8.91 µM (active) and 10 µM (active)
9 | CCOP(=S)(OCC)OP(=S)(OCC)OCC | 10.3 µM (active) and 11.2 µM (active) | 36.5 µM (active) and 20 µM (active) | 8.18 µM (active) and 17.8 µM (active) | 32.6 µM (active) and 35.6 µM (active) |  | inactive | 32.6 µM (active) and 39.9 µM (active) | inactive
10 | Cc1ccc(N=CN(C)C=Nc2ccc(C)cc2C)c(C)c1 | inactive | inactive | 79.6 µM (active) and inactive | inactive | 31.9 µM (active) and 35.6 µM (active) and 30.9 µM (active) | inactive | inactive | 
11 | CCCCCCCC[N+](C)(CCCCCCCC)CCCCCCCC | 63.2 µM (active) and inactive and 79.6 µM (active) | inactive | 5.63 µM (active) and 3.56 µM (active) and 31.7 µM (active) | 28.2 µM (active) and 2.83 µM (active) and 35.6 µM (active) | 39.8 µM (active) and 35.6 µM (active) | 21.8 nM (active) and 39 nM (active) and 977 nM (active) | 1 µM (active) and 449 nM (active) and 6.33 µM (active) | 28.2 nM (active) and 56.5 nM (active) and 564 nM (active)
12 | Clc1ccccc1-c1nnc(-c2ccccc2Cl)nn1 | inactive | inactive | 31.4 µM (active) and 6.31 µM (active) | inactive | 5.59 µM (active) and 7.08 µM (active) | inactive | inactive | inactive
13 | CC(C)(C#N)N=NC(C)(C)C#N | inactive | inactive | inactive | inactive | inactive | inactive | inactive | 
14 | COP(=O)(NC(C)=O)SC (stereo not given) | inactive | inactive | 71.1 µM (active) and inactive | inactive |  | inactive | inactive | 
15 | C=C(C)C#N | inactive | inactive | inactive | inactive | inactive | inactive | inactive | 
16 | Cl |  |  |  |  |  | inactive |  | 
17 | O=[N+]([O-])/N=C1\NCCN1Cc1ccc(Cl)nc1 | inactive | inactive | inactive | inactive | inactive | inactive | inactive | inactive
18 | C[N+](C)(C)CC(=O)[O-] | inactive | inactive | inactive | inactive | inactive | inactive | inactive | 
19 | COc1ccc(CO)cc1 |  |  |  |  |  | inactive |  | 

Row | SMILES | Potency [1] | Potency [2] | Potency [3] | Potency [4] | Potency [5] | Potency [6] | Potency [7] | Potency [8]
20 | CCOP(=S)(OCC)SCn1c(=O)oc2cc(Cl)ccc21 | inactive | 8.55 µM (active) and 3.99 µM (active) | 76.2 nM (active) and 89.4 nM (active) | 1.08 µM (active) and 1.12 µM (active) | 2.7 µM (active) and 3.99 µM (active) | 23.5 µM (active) | 241 nM (active) and 317 nM (active) | 13.5 µM (active) and 25.2 µM (active)
21 | CC1=C(C(=O)Nc2ccccc2)SCCO1 | inactive | inactive | 36.2 µM (active) and 22.4 µM (active) | 11.2 µM (active) | 12.8 µM (active) and 12.6 µM (active) | inactive | inactive | 
22 | CCC/C=N/O | 8.6 µM (active) and inactive | inactive | inactive | inactive | inactive | inactive | inactive | inactive
23 | [Cl-].[Cl-].[Cl-].[Fe+3] |  |  |  |  |  | inactive |  | 
24 | COP(=S)(OC)SCn1nnc2ccccc2c1=O |  | inactive | 1.1 µM (active) and 894 nM (active) | 5.53 µM (active) and 3.99 µM (active) | 27.7 µM (active) and 28.3 µM (active) | inactive | 7.81 µM (active) and 11.2 µM (active) | 55.3 µM (active) and 39.9 µM (active)
25 | CCNc1nc(Cl)nc(NC(C)(C)C#N)n1 | inactive | inactive | inactive | inactive | 39.9 µM (active) | inactive |  | 
26 | ClCC(Cl)CCl | inactive | inactive | inactive | inactive | 44.8 µM (active) | inactive | inactive | 28.5 µM (active) and inactive
27 | Cc1cc(Cl)ccc1N=CN(C)C |  |  | 79.6 µM (active) and inactive | inactive | 22.4 µM (active) and 28.3 µM (active) | inactive | inactive | 
28 | Nc1ccc2ccccc2c1 | inactive | inactive | 9.69 µM (active) and 31.7 µM (active) | 27.3 µM (active) and 31.7 µM (active) | 1.72 µM (active) and 2 µM (active) | inactive | 19.3 µM (active) and 17.8 µM (active) | 
29 | CNC(=O)Oc1cccc2c1OC(C)(C)C2 | 289 nM (active) and 126 nM (active) | 5.14 µM (active) and 1.59 µM (active) | 72.5 µM (active) |  |  | inactive | inactive | 
30 | CNC(=O)CSP(=S)(OC)OC | inactive | inactive | 10.3 µM (active) and 20 µM (active) | 36.6 µM (active) and 20 µM (active) |  | inactive |  | 
31 | O=S(=O)(O)C(F)(F)C(F)(F)C(F)(F)C(F)(F)C(F)(F)C(F)(F)C(F)(F)C(F)(F)F | inactive | inactive | 42.6 µM (active) and 22.4 µM (active) | 537 nM (active) and 502 nM (active) and 423 nM (active) | inactive and 50.2 µM (active) | inactive | inactive | 
32 | COP(=S)(OC)Oc1ccc(S(=O)(=O)N(C)C)cc1 |  | inactive | 79.6 nM (active) and 55 nM (active) | 356 nM (active) and 490 nM (active) | 31.7 µM (active) and inactive | inactive | 7.96 µM (active) and 6.92 µM (active) | 
33 | CCOP(=S)(OCC)SCSC(C)(C)C | inactive | 40.2 µM (active) and 56.4 µM (active) | 9.01 µM (active) and 3.17 µM (active) | 32 µM (active) and 14.2 µM (active) | 39.9 µM (active) | inactive | 12.7 µM (active) and 7.1 µM (active) | 
34 | N#CCCCCC#N | inactive | inactive | 72.5 µM (active) and inactive | inactive |  | inactive | inactive | 
35 | CCCCSP(=O)(SCCCC)SCCCC |  | 5.51 µM (active) and 5.03 µM (active) | 7.78 µM (active) and 2.52 µM (active) | 8.73 µM (active) and 3.17 µM (active) | 21.9 µM (active) and 12.6 µM (active) | inactive |  | 
36 | Cn1c(-c2ccccc2)cc(-c2ccccc2)[n+]1C |  | inactive | inactive | inactive and 35.6 µM (active) | inactive | 43.6 µM (active) | inactive | 
37 | OC(c1ccc(Cl)cc1)(c1cncnc1)c1ccccc1Cl (stereo not given) | inactive | inactive | 229 nM (active) and 283 nM (active) | 7.23 µM (active) and 6.33 µM (active) |  | 49.8 µM (active) and 54.9 µM (active) | 182 nM (active) and 224 nM (active) | 
38 | CCOS(=O)(=O)OCC | inactive | inactive | 79.8 µM (active) and inactive | 71.1 µM (active) and inactive | 35.6 µM (active) and inactive | inactive | inactive | 
